Targets with a hit are over-represented here; the source holds about 8,800 in all. About 0.5% of all pairs of compound and target were hits. Values without a mark were called inactive.
Assays:
Test in all cases: log2 fold change, soluble protein after heating vs DMSO (PISA); higher = thermal stabilisation; K562 lysate, 10 uM; active = over 0.2 and 3.5 SD of the protein, either way, in both replicates (recomputed)
vemurafenib = compound: CCCS(=O)(=O)Nc1ccc(F)c(C(=O)c2c[nH]c3ncc(-c4ccc(Cl)cc4)cc23)c1F [vemurafenib]
Method in brief: (§1)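 K562 pellets were dounce-homogenised in PBS pH 7.4 containing 1 mM MgCl2, and the crude extract, at 1 mg/mL protein, was exposed to 10 μM compound for 30 min. Aliquots were heated for 3 min across 48°C-58°C, pooled, brought to 0.5% NP-40 at 4°C and spun at 21,000xg for 90 min, with the supernatant taken as soluble protein. TMTpro 16plex LC-MS/MS with equalised channel sums quantified that protein. Values are log-two fold changes in thermal stability relative to solvent controls, taken from duplicates.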

[1] = compound: CCCS(=O)(=O)Nc1ccc(F)c(C(=O)c2c[nH]c3ncc(Cl)cc23)c1F
Method in brief: as §1

barasertib = compound: CCN(CCCOc1ccc2c(Nc3cc(CC(=O)Nc4cccc(F)c4)[nH]n3)ncnc2c1)CCOP(=O)(O)O [barasertib]
Method in brief: as §1

[2] = compound: CC[C@@H]1C(=O)N(C)c2cnc(Nc3ccc(C(=O)NC4CCN(C)CC4)cc3OC)nc2N1C1CCCC1
Method in brief: as §1

volasertib = compound: CC[C@@H]1C(=O)N(C)c2cnc(Nc3ccc(C(=O)N[C@H]4CC[C@H](N5CCN(CC6CC6)CC5)CC4)cc3OC)nc2N1C(C)C [volasertib]
Method in brief: as §1

[3] = compound: CCn1c(C(=O)N(C2CC2)C2CC2)cc2c3c(ncn3C)c(Nc3cc(C)n(C)n3)nc21
Method in brief: as §1

[4] = compound: CCn1cc(-c2ccnc3[nH]c(-c4cccc(CN(C)C)c4)cc23)c(-c2ccc(NC(=O)N(C)C)cc2)n1
Method in brief: as §1

[5] = compound: CN1CCC(CNc2ccc3ncc(-c4cccc(OC(F)(F)F)c4)n3n2)CC1
Method in brief: as §1

saracatinib = compound: CN1CCN(CCOc2cc(OC3CCOCC3)c3c(Nc4c(Cl)ccc5c4OCO5)ncnc3c2)CC1 [saracatinib]
Method in brief: as §1

sotrastaurin = compound: CN1CCN(c2nc(C3=C(c4c[nH]c5ccccc45)C(=O)NC3=O)c3ccccc3n2)CC1 [sotrastaurin]
Method in brief: as §1

alvocidib = compound: CN1CC[C@H](c2c(O)cc(O)c3c(=O)cc(-c4ccccc4Cl)oc23)[C@H](O)C1 [alvocidib]
Method in brief: as §1

Tubastatin A = compound: CN1CCc2c(c3ccccc3n2Cc2ccc(C(=O)NO)cc2)C1 [Tubastatin A]
Method in brief: as §1

[6] = compound: CNC(=O)C1=CC=CC=C1NC2=NC(=NC=C2Cl)NC3=C(C=C(C=C3)N4CCOCC4)OC
Method in brief: as §1

defactinib = compound: CNC(=O)c1ccc(Nc2ncc(C(F)(F)F)c(NCc3nccnc3N(C)S(C)(=O)=O)n2)cc1 [defactinib]
Method in brief: as §1

[7] = compound: CNc1nc(-c2ccc3c(N)n[nH]c3c2)cc(N2C[C@@H](C(=O)NC3CCCCC3)CC[C@H]2C)n1
Method in brief: as §1

encorafenib = compound: COC(=O)N[C@@H](C)CNc1nccc(-c2cn(C(C)C)nc2-c2cc(Cl)cc(NS(C)(=O)=O)c2F)n1 [encorafenib]
Method in brief: as §1

[8] = compound: COC(=O)[C@H](CCSC)NC(=O)C1=C(C=C(C=C1)NC[C@H](CS)N)C2=CC=CC=C2
Method in brief: as §1

alisertib = compound: COc1cc(Nc2ncc3c(n2)-c2ccc(Cl)cc2C(c2c(F)cccc2OC)=NC3)ccc1C(=O)O [alisertib]
Method in brief: as §1

[9] = compound: COc1cc2nc(-c3cc(F)ccc3O)nc(N[C@@H]3CNC[C@H]3C(C)(C)O)c2cc1OC
Method in brief: as §1

gefitinib = compound: COc1cc2ncnc(Nc3ccc(F)c(Cl)c3)c2cc1OCCCN1CCOCC1 [gefitinib]
Method in brief: as §1

Sequence of UniProt Q14103 (Q14103 whole entry, looked up): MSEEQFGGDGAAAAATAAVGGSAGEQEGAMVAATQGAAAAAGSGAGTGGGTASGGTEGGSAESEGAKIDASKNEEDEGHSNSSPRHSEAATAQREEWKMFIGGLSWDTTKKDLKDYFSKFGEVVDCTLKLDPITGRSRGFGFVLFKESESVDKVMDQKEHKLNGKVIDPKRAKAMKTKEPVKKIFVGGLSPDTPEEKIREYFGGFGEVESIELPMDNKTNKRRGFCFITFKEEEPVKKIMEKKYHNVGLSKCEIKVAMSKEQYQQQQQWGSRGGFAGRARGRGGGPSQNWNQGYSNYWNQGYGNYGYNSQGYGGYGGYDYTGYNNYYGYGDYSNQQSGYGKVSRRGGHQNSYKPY
Sequence of UniProt Q8IY47 (Q8IY47 whole entry, looked up): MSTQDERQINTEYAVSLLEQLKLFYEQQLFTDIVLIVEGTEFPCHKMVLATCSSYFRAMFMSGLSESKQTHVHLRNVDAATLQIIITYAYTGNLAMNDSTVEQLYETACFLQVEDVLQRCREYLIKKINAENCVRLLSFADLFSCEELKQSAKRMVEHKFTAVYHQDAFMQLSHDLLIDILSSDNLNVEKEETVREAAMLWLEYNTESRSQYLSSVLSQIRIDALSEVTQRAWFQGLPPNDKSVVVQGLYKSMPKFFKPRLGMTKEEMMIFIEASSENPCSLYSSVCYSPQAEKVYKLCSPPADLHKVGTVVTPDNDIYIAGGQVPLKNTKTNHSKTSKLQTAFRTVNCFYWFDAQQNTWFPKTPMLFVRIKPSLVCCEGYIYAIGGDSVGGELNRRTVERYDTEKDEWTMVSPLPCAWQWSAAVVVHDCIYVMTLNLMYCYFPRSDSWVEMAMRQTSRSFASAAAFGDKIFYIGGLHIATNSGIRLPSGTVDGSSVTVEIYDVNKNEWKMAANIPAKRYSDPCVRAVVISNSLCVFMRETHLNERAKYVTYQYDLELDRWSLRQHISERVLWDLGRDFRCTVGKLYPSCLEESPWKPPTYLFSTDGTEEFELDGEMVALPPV
Sequence of UniProt P52789 (P52789 whole entry, looked up): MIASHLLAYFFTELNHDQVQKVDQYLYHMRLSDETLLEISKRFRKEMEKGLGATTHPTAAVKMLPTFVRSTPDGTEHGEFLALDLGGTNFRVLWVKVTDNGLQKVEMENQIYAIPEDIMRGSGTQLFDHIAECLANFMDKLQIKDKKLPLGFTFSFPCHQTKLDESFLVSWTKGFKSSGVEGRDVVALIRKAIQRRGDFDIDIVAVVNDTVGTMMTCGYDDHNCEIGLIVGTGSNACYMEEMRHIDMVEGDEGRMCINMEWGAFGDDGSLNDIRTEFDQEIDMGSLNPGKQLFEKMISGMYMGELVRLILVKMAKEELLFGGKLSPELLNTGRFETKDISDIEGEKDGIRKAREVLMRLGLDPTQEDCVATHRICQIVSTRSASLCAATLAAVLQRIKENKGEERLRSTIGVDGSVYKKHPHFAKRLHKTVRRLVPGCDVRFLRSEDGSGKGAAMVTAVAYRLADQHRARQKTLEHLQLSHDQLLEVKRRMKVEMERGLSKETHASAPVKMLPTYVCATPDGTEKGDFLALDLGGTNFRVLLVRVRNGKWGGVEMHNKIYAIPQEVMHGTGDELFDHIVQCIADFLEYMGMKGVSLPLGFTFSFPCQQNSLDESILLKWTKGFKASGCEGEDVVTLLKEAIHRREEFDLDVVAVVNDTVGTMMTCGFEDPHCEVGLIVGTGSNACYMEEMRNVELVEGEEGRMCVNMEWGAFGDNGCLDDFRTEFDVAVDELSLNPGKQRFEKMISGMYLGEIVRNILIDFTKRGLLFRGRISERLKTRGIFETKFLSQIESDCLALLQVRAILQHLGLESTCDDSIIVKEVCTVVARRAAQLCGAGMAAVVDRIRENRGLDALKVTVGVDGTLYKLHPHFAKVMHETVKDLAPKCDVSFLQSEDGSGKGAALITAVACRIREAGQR
Sequence of UniProt A6NDN3 (A6NDN3 whole entry, looked up): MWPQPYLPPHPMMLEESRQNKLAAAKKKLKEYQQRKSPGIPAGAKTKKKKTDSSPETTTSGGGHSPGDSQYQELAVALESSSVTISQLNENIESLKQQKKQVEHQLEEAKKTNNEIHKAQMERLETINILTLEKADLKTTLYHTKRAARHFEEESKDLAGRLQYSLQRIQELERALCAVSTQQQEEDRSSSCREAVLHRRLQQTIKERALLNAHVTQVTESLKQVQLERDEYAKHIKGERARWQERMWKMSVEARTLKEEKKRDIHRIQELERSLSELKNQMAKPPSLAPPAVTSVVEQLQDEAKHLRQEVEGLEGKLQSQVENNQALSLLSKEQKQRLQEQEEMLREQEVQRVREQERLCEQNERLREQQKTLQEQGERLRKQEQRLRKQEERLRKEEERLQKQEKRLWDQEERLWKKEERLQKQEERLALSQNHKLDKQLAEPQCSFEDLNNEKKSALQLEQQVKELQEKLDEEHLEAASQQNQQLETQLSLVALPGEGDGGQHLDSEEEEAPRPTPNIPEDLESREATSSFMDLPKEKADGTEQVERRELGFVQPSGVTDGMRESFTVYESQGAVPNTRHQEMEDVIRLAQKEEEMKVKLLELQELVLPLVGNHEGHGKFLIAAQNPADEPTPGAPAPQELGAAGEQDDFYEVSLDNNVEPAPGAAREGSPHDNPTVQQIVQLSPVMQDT
Sequence of UniProt P09211 (P09211 whole entry, looked up): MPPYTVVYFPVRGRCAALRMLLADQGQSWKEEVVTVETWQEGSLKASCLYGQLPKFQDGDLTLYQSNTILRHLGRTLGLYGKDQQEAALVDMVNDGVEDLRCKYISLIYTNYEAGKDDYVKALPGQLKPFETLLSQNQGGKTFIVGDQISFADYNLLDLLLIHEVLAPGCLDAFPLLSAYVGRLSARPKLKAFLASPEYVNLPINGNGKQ
Sequence of UniProt Q27J81 (Q27J81 whole entry, looked up): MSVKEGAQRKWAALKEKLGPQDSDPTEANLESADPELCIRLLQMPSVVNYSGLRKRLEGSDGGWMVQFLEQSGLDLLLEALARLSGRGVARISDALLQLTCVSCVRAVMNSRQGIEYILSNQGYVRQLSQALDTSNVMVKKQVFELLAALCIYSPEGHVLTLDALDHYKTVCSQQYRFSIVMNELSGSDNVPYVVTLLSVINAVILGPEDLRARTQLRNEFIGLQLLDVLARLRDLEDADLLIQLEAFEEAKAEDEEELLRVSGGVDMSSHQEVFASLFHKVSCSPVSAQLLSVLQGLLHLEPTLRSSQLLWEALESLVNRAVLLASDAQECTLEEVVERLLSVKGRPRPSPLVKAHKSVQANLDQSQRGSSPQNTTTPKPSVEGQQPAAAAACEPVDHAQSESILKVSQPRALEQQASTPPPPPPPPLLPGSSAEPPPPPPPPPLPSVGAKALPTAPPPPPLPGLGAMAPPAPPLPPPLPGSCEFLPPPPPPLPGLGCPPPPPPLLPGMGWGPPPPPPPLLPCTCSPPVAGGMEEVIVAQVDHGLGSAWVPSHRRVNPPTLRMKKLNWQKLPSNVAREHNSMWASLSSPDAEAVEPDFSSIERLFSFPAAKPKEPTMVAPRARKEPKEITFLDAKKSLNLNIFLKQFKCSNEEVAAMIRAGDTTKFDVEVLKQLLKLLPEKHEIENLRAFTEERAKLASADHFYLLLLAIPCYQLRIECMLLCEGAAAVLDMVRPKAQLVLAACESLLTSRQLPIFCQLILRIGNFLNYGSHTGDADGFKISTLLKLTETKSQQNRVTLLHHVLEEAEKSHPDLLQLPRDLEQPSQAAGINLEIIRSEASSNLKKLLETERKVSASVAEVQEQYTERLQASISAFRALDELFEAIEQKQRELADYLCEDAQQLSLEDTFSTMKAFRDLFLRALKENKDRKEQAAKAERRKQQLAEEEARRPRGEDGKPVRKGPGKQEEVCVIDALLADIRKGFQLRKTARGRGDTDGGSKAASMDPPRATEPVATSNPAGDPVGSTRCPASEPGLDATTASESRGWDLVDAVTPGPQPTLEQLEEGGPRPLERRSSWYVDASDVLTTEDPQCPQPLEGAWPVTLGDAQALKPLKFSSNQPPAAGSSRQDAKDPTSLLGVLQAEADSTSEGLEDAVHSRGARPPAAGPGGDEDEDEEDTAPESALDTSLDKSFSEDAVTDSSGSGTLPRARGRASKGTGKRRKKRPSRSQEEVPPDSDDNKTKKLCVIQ
Sequence of UniProt O00425 (O00425 whole entry, looked up): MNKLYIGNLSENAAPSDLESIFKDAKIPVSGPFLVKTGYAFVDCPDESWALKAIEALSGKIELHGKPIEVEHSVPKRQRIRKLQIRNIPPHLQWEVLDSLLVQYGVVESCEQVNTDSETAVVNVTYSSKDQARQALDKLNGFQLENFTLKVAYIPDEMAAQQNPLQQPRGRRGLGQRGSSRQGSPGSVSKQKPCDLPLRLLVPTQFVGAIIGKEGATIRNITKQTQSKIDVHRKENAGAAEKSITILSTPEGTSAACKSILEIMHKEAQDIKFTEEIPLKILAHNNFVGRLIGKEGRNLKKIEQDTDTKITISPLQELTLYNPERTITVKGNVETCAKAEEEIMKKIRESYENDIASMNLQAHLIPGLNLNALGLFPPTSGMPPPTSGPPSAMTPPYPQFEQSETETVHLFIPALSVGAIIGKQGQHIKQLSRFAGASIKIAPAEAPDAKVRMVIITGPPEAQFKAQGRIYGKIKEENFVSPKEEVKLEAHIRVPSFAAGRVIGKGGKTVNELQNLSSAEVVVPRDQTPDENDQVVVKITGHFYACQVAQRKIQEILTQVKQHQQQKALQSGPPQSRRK
Sequence of UniProt Q99871 (Q99871 whole entry, looked up): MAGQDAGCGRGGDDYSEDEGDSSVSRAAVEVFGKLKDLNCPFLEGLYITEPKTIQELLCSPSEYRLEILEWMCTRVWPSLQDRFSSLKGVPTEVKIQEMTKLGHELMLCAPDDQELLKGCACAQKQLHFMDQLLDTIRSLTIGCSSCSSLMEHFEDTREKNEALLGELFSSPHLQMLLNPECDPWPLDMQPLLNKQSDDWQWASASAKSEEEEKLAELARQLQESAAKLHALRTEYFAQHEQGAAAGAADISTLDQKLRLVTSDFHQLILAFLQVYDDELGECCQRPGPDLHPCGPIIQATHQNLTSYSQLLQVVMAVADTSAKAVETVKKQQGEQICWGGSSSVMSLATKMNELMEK

Target	log2 fold change (vemurafenib)	log2 fold change [1]	log2 fold change (barasertib)	log2 fold change [2]	log2 fold change (volasertib)	log2 fold change [3]	log2 fold change [4]	log2 fold change [5]	log2 fold change (saracatinib)	log2 fold change (sotrastaurin)	log2 fold change (alvocidib)	log2 fold change (Tubastatin A)	log2 fold change [6]	log2 fold change (defactinib)	log2 fold change [7]	log2 fold change (encorafenib)	log2 fold change [8]	log2 fold change (alisertib)	log2 fold change [9]	log2 fold change (gefitinib)
GOLGA6B (UniProt A6NDN3)	0.015	-0.003	0.2	0.149	-0.006	0.078	-0.086	0.102	0.101	-0.004	-0.019	-0.054	-0.002	0.018	-0.086	-0.048	-0.053	-0.074	0.043	0.065
INF2 (UniProt Q27J81)	0	-0.059	0.104	-0.07	-0.052	-0.01	-0.064	-0.045	0.036	0.019	-0.027	-0.062	0.022	0.117	-0.104	-0.068	0.083	-0.008	-0.01	-0.009
HAUS7 isoform 2 (UniProt Q99871)	-0.054	0.006	0.002	0.005	-0.06	-0.021	0.073	-0.173	0.044	-0.025	0.001	-0.128	0.021	-0.045	-0.021	0.024	0.099	0.031	-0.135	-0.043
GSTP1 (UniProt P09211)	-0.007	-0.017	0.008	0.003	0.034	0.324 (active)	-0.059	0.021	0	-0.002	0.04	-0.057	-0.017	0.008	-0.036	-0.052	0.061	0.037	-0.008	0.007
KBTBD2 (UniProt Q8IY47)	-0.035	0.006	0.022	-0.018	0.013	-0.181	-0.166	0.06	0.031	-0.03	-0.073	0.167	-0.009	-0.013	-0.036	0.018	-0.362 (active)	-0.053	-0.01	0.028
HK2 (UniProt P52789)	0.046	0.006	0.009	-0.044	-0.049	0.023	-0.015	-0.075	-0.009	0.001	0.006	-0.17	0.024	0.017	-0.006	0	0.165	0.023	-0.031	-0.016
IGF2BP3 (UniProt O00425)	0.024	0.006	0.016	-0.106	-0.025	-0.016	-0.062	-0.022	0.026	0.011	0.012	-0.147	-0.022	-0.028	-0.016	-0.022	0.218	0.006	-0.003	-0.017
HNRNPD isoform 2 (UniProt Q14103)	0.011	0.002	-0.052	0.022	0.029	-0.036	0.857 (active)	-0.135	0	-0.08	0.142	0.108	0.001	-0.043	0.065	-0.032	-0.008	0.018	-0.008	0

Reference: the supplement of paper PMC10849652
